Source: PubChem (several laboratories)
FXN GAA850 act = frataxin GAA850 promoter activation; 0.56% of 360,000 active; activation, % at 6 µM; HEK293 lucGAA850 FXN promoter luciferase reporter, 24 h; percent of 10 µM SAHA response;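 active = activation above the average of all compounds screened plus 3 SD, cutoff fixed separately per campaign, cut at about 7.5% in these data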;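 note: 0% = DMSO wells and 100% = 10 µM SAHA wells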
AHR activator = human AHR activation | P35869 | AHR-responsive luciferase reporter cells, luminescence | activation, % at 5 µM | 2.5% of 320,000 active; in the data active = activation above about 47%;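 note: 0% = vehicle wells and 100% = reference agonist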
HSF-1 act = increases HSF-1 driven luciferase reporter signal; 1.7% of 300,000 active; AID 504408; activation, % at 9 µM; NIH3T3-HGL HSF-1 luciferase reporter, MG132, 8 h; 100% = twice DMSO control signal;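 active = mean replicate activation of at least 50% with a set share of replicates each reaching 50%; inconclusive = only one of those two conditions met; inactive = mean below 50% and too few replicates reaching it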;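 note: 0% = median of the neutral control wells and 100% = twice that signal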
HSF1 inhib = HSF1 inhibition; 0.77% of 300,000 active; NIH3T3-HGL HSE-luciferase, MG132-induced, luminescence 8 h; active compounds read low; AID 2098; activity change, negative = inhibition, % at 7.5 µM (by protocol);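 active = more than half of replicate wells show activity change below -50%, luminescence cut by over half; inconclusive = some wells, but at most half, below -50%; inactive = no replicate well below -50%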;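 note: luciferase reports HSF-1 transcriptional activity via heat shock element; 0% = median of DMSO wells and -100% = zero luminescence signal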
AHR act confirm = confirmation of human aryl hydrocarbon receptor activators; shares compounds with AHR activator; human cells, AHR-responsive luciferase reporter, luminescence; activation, % at 9 µM; 87% of 2,300 active; in the data active = activation above about 49%;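 note: HepG2 hepatoma cells carrying a DRE-driven firefly luciferase reporter; 0% = vehicle wells and 100% = reference agonist wells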
PXR counter = PXR activation, counter-screen for AHR activators | shares compounds with AHR activator | cell-based PXR reporter, luciferase luminescence | activation, % at 11.6 µM | 88% of 2,300 active | AID 434939; in the data active = activation above about 11%;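 note: human hepatoma DPX-2 cells expressing full-length human PXR; 0% = DMSO and 100% = reference agonist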
Numbers without * were called inactive; ? = inconclusive; / = no result shown. A selection: hits, their analogues and other compounds. The true share with any hit is near 4.6%.

SMILES	FXN GAA850 act	AHR activator	HSF-1 act	HSF1 inhib	AHR act confirm	PXR counter
CC1(C)C(c2cccs2)=[N+]([O-])C2(CCCCC/C2=N\NC(N)=S)N1O (stereo unspecified)	1	-2	5	-7	/	/
Cc1nn2c(N3CCCC3)c3c(nc2c1-c1ccccc1)CCC3	3	0	29	4	/	/
Cc1ccc(S(=O)(=O)Cn2nnnc2C(C(C)C)N2CCSCC2)cc1 (stereo unspecified)	0	1	6	1	/	/
CN1CCN(C2=Nc3cc(F)ccc3Cc3ccccc32)CC1	/	-4	-13	-7	/	/
Cc1cc(NC(=O)c2ccccc2-c2ccccc2)ccc1Br	-2	94*	19	7	93*	153*
O=C(NCc1cccnc1)c1cnc2sccn2c1=O	2	81*	9	-4	40	4
CCCn1c(=N)n(CC(=O)c2ccc(Cl)cc2)c2ccccc21	-3	86*	0	-3	80*	31*
Cc1c(C(=O)Nc2nnc(C3CC3)s2)oc2ccccc12	6	111*	/	/	136*	55*
Cn1c(=O)[nH]c2nnc(-c3ccc(Cl)c(Cl)c3)nc2c1=O	3	112*	13	2	42	15*
COc1ccc2c(c1)O[C@H](c1ccc3c(c1)OCO3)[C@@H](O)C2=O	4	87*	18	12	95*	26*
CCn1cnc2cc(NCc3ccc(Br)cc3)ccc21	/	107*	19	19	113*	46*
CC(=O)N1c2ccc3ccccc3c2C(C)CC12CCCCC2 (stereo unspecified)	0	-1	24	2	/	/
COc1ccc(C(=O)OCC(N)=O)cc1[N+](=O)[O-]	1	-3	-10	1	/	/
Cc1ccc(CS(=O)(=O)c2ncc(Cl)c(C(=O)Nc3ccc(OC(F)F)cc3)n2)cc1	-2	16	8	11	/	/
Cc1cc(CNC[C@H]2O[C@@H](n3ccc(N)nc3=O)[C@H](O)[C@@H]2O)no1	0	/	/	/	/	/
CN1CC(=O)N(CC(=O)N2CCC(Cc3ccccc3)CC2)C1=O	2	-1	6	-6	/	/
CCc1ccc(/C=C2/SC(=S)N(CCC(=O)Nc3ccc(C(=O)O)cc3)C2=O)cc1	-2	2	4	-5	/	/
O=c1c2[nH]c3cccc(Cl)c3c2ncn1Cc1ccncc1	-1	84*	/	/	74*	19*
COCC(=O)Nc1nnc(-c2cccs2)s1	4	81*	-15	1	94*	/
CC(=O)[C@@H]1[C@@H]2C(=O)N(C3CCCCC3)C(=O)[C@@H]2C2c3ccccc3C=CN21 (stereo partly specified)	/	27	4	4	/	/
CCCCNC(=O)CC1Nc2ccccc2NC1=O (stereo unspecified)	1	86*	12	-1	52*	58*
COc1ccc(CCNc2nc(C)nc3c2oc2ccccc23)cc1OC	-1	34	-7	1	/	/
CCOC(=O)c1c(NCc2ccc3c(c2)OCO3)c2ccccc2[nH]c1=O	1	109*	/	/	74*	156*
O=C(Nc1nc2c(F)cccc2s1)c1ccco1	-2	121*	36	13	72*	49*
COc1ccc(NC(=O)CSCC(=O)N(C)CC(=O)Nc2c(C)cccc2C)cc1	0	0	/	/	/	/
SMILES	FXN GAA850 act	AHR activator	HSF-1 act	HSF1 inhib	AHR act confirm	PXR counter
O=C(O)CCC1(C(=O)O)OCCc2ccccc21 (stereo unspecified)	-3	1	-75	-67*	/	/
Clc1ccc(Nc2nc3ccccc3n3nnnc23)cc1	1	81*	-1	-2	104*	50*
CC(NC(=O)OCc1ccccc1)C(=O)N1CC(O)CC1C(=O)O (stereo unspecified)	1	/	6	0	/	/
O=C(N/N=C/c1ccc(Cl)cc1Cl)c1n[nH]c2c1CCCC2	-3	33	18	10	/	/
Cc1onc(-c2c(Cl)cccc2Cl)c1C(=O)NCc1ccco1	0	0	-6	-3	/	/
CC(C)C1OC2c3cccc4cccc(c34)C2N1c1ccccc1 (stereo unspecified)	0	21	3	-6	/	/
Cn1c(CNc2ccc(Cl)cc2)nnc1SCc1ccccc1	2	101*	19	11	44	141*
CC(C)=NNc1nc(-c2ccccc2)cs1	1	102*	1	-2	107*	15*
COCCN(CCOC)c1nc(-c2ccc(Cl)cc2)nc2ccccc12	0	118*	17	-5	83*	70*
COc1cc2ccccc2cc1C(=O)Nc1ccc(C)cc1	2	83*	39	21	92*	/
Cc1csc(NC(=O)CSc2ccc3nnc(-c4ccncc4)n3n2)n1	1	92*	-12	-4	65*	/
Cc1c(C(=O)Nc2ccc(Br)cc2)cnn1C	3	120*	29	5	136*	23*
C/C(=N\Nc1ccc([N+](=O)[O-])cc1[N+](=O)[O-])c1ccc(-n2nncc2C(C)(C)C)cc1	1	120*	-4	-4	78*	38*
CCOc1ccc(S(=O)(=O)N(C)c2ccc(OCC(=O)NCC3CCCCC3)cc2)cc1	4	5	/	/	/	/
COC(=O)c1sc(NC(=O)c2ccoc2C)nc1C	-1	/	48	21	/	/
O=Nc1c(-c2c(O)[nH]c3cc(Br)ccc23)[nH]c2ccccc12	5	133*	18	14	148*	22*
CCOc1cccc(Oc2ncccc2C(=O)/C(C#N)=C/N(C)C)c1	0	0	12	-4	/	/
COc1ccccc1NC(=O)c1ccc(-n2ccnc2)c([N+](=O)[O-])c1	-1	95*	6	4	104*	20*
O=[N+]([O-])c1ccc(Cl)cc1Sc1nc2ccccc2o1	1	2	10	6	/	/
O=C(CCl)Nc1cccc(-c2cnc3ccccc3n2)c1	-13	118*	-28	-16	29	9
O=C(CN1C2=NCCN2c2ccccc21)c1ccc(Br)s1	0	94*	13	-5	81*	14*
COc1cccc(NC(=S)N2CCC(C(=O)c3ccc(F)cc3)CC2)c1	2	/	/	/	/	/
O=C(Nc1ccc(Cl)cc1F)c1ccc2c(c1)C(=O)N(Cc1ccncc1)C2=O	0	99*	/	/	94*	11*
CCC(c1nnnn1CC1CCCO1)N(CCCO)Cc1cc2cccc(C)c2[nH]c1=O (stereo unspecified)	1	11	-2	3	/	/
CNC(=O)Nc1cccc(C(F)(F)F)c1	2	2	-15	-3	/	/
SMILES	FXN GAA850 act	AHR activator	HSF-1 act	HSF1 inhib	AHR act confirm	PXR counter
O=C(c1ccc(F)cc1)C1CCN(C(=S)Nc2ccccc2)CC1	-2	-2	/	/	/	/
N#C/C(=C\c1cn(Cc2ccc(F)cc2)c2ccccc12)C(=O)NCc1ccco1	0	9	15	-2	/	/
O=C(N1CCCCC1)N1CCN(S(=O)(=O)c2cccc([N+](=O)[O-])c2)CC1	-2	1	1	1	/	/
N#Cc1ccccc1NC(=O)c1ccccc1OCC(=O)NCc1ccco1	4	117*	25	6	109*	47*
CC(=O)N1CCc2c(sc(NC(=O)c3ccc([N+](=O)[O-])o3)c2C#N)C1	2	/	-11	-1	/	/
Cc1cccc(-n2ncc3c(NCCCn4ccnc4)ncnc32)c1	3	83*	23	3	57*	45*
